# Experimental data as given in PubChem BioAssay (Tox21).
# Inconclusive results are not listed. A call without a number means that no potency is given here. The source made the active and inactive calls. The call rests on the fitted dose curve; in most records, active means well fitted activation curve with a large enough effect in the repeat runs; inconclusive means weak or mixed curves; inactive means no such curve, though single readings can be large or run the other way.
# Biological target: Aryl hydrocarbon receptor (Homo sapiens) (UniProt P35869)
# Assay: qHTS assay to identify small molecule that activate the aryl hydrocarbon receptor (AhR) signaling pathway (AID 743085); further: nearly all actives have a fitted effect of over 15% in size;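 on activation: HG2L7.5c1 human HepG2 liver cells with stably integrated DRE-driven firefly reporter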
# Conditions: HepG2 AhR-luc (HG2L7.5c1), luciferase, 24 h; series mostly up to 70.3 µM
# From the text: U.S. Tox21 Program National Center for Advancing Translational Sciences [NCATS] NIH Chemical Genomics Center [NCGC] U.S. Environmental Protection Agency [EPA] National Institutes of Environmental Health Sciences [NIEHS] National Toxicology Program [NTP] U.S. Food and Drug Administration [FDA] Tox21 Assay overview: The Aryl hydrocarbon Receptor (AhR), a member of the family of basic helix-loop-helix transcription factors, is crucial to adaptive responses to environmental changes. AhR mediates cellular responses to environmental pollutants such as aromatic hydrocarbons through induction of phase I and II enzymes but also interacts with other nuclear receptor signaling pathways. A cell based HepG2-AhR-luc assay (HG2L7.5c1 cell line, developed by Dr. Michael S. Denison, University of California at Davis, was used to assess the activation of AhR. HepG2 (human hepatocellular carcinoma) cells were stably transfected with an Ah receptor-responsive firefly luciferase reporter gene plasmid containing 20 dioxin responsive elements and luciferase reporter gene. Increased luciferase activity can be used to identify the compounds that induce AhR activation.
# Tox21 Assay Protocol Summary: 4000 cells in 5 uL/well were dispensed into white wall/solid bottom 1536-well plates using a Multidrop Combi (Thermo Fisher Scientific Inc., Waltham, MA) dispenser. After the assay plates were incubated at 37C for 5 h, 23 nL of compound or DMSO vehicle was transferred to the assay plates by a pintool station (Kalypsys, San Diego, CA). The plates were incubated at 37C for 24 hr. After 1 ul/well of CellTiter-Fluor reagent (Promega, Madison, WI) was added into the assay plates using a Flying Reagent Dispenser (FRD) (Aurora Discovery, CA), the assay plates were incubated at 37C for 30 min. The fluorescence intensity in the plates was measured using a ViewLux plate reader (PerkinElmer, Shelton, CT), followed by the addition of 4 uL of ONE-Glo Luciferase Assay reagent (Promega) using an FRD (Aurora Discovery). After the assay plates were incubated at room temperature for 30 min, luminescence intensity was measured using a ViewLux plate reader (Perkin Elmer).
# Potency means the concentration at half of the fitted maximal effect.
# Sequence of Aryl hydrocarbon receptor (Homo sapiens) (P35869 whole entry, looked up): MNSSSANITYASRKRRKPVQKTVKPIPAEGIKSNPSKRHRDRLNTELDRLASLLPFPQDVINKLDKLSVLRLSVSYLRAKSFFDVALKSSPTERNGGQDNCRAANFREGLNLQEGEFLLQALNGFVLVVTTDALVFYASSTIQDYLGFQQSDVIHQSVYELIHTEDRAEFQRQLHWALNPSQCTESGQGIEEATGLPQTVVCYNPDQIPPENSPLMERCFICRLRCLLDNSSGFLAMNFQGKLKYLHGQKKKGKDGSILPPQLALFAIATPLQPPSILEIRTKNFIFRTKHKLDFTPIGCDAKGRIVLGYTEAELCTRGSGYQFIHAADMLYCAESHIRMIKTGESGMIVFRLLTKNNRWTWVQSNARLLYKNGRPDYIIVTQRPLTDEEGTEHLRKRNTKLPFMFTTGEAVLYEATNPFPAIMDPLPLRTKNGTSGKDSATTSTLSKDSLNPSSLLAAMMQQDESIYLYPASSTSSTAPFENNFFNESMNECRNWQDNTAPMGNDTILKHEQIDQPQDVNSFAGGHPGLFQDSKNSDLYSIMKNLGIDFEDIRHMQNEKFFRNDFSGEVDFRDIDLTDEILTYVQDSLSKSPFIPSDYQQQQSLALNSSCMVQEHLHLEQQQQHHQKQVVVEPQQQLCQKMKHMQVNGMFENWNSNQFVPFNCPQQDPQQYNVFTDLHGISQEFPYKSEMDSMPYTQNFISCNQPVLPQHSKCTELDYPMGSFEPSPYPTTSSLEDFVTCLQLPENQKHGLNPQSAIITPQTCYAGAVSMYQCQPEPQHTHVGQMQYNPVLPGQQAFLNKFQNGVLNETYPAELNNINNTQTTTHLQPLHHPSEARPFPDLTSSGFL
row,Compound,Potency
1,N#CCC(=O)NN,inactive
2,C=C(C)[C@@H]1CC=C(C)CC1,inactive
3,CC1(C)Oc2ccc(C#N)cc2[C@@H](N2CCCC2=O)[C@@H]1O,inactive
4,Cc1cc(C)c(C(=O)O)c(C)c1,inactive
5,CC(C)C1OCCN1CCOC(=O)NCCCCCCNC(=O)OCCN1CCOC1C(C)C (stereo not given),inactive
6,CC(C)(CO)C(O)C(=O)NCCCO (stereo not given),inactive
7,CCOCCOCC,inactive
8,COC(=O)c1cccc(Cl)c1,inactive
9,CC(C)Cn1cnc2c1c(=O)n(C)c(=O)n2C,inactive
10,CCOc1cccc(N)c1,inactive
11,CC(=O)O[C@H]1C[C@@H]2CC[C@@]1(C)C2(C)C,inactive
12,O=C1CCC(=O)N1Cl,inactive
13,O=Cc1ccccc1Cl,inactive
14,C=CCCCCCCCC,inactive
15,CC1(C)Cc2cccc(N)c2O1,inactive
16,CCCCCCCCCCCCCCCCCC#N,inactive
17,CCCCCCC1(C)CCC(=O)O1 (stereo not given),inactive
18,C=CC(=O)OCC1CCCO1 (stereo not given),inactive
19,Cc1ncc([N+](=O)[O-])n1CC(C)O (stereo not given),inactive
20,Cc1cccc(Cl)c1,inactive

row,Compound,Potency
1,Cc1c(Cl)cccc1Cl,inactive
2,CC(C)CCOC(=O)c1ccccc1,inactive
3,ONc1ccccc1,60.5 µM (active)
4,O/N=C/C=N/O,inactive
5,CO[Si](CCCn1c(=O)n(CCC[Si](OC)(OC)OC)c(=O)n(CCC[Si](OC)(OC)OC)c1=O)(OC)OC,inactive
6,c1ccc2cnccc2c1,inactive
7,COC(C)(OC)OC,inactive
8,Cc1ccccc1C(N)=O,inactive
9,COc1ccc2c(c1)c1c3n2CCN(C)C3=NCC1,13.3 µM (active)
10,Cc1c(C(=O)c2c[nH]n(C)c2=O)ccc(S(C)(=O)=O)c1C1=NOCC1,inactive
11,O=C(NCN1CCOCC1)c1cnccn1,inactive
12,O=C(O)c1cc2ccccc2nc1C(=O)O,inactive
13,CCOC(=O)CC1(C)OCC(C)O1 (stereo not given),inactive
14,CCCC(=O)OCCC(C)CCC=C(C)C (stereo not given),inactive
15,CC(=O)O[Si](C)(OC(C)=O)OC(C)=O,inactive
16,CC(O)CC(C)O (stereo not given),inactive
17,CSc1cnccn1,inactive
18,CCOC(CN1CCN(CC(C)C(=O)c2ccccc2)CC1)c1ccccc1 (stereo not given),inactive
19,CC1=C(O)C(=O)C(C)O1 (stereo not given),inactive
20,CCCCCCCCCCCCCCCCCCOCCO,inactive
